Compound activity as filed in PubChem.
Peg3 prom inh = Peg3 promoter-driven luciferase inhibitors, primary screen, cell-based, HeLa, luciferase luminescence | 1.7% of 360,000 active | AID 588405, 2011 | HeLa PEG-Prom luciferase reporter, overnight | inhibition, % at 20 µM;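 active means inhibition of at least 50% at 20 µM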
PAX8 reporter = inhibitors of PAX8-driven TPO luciferase reporter, primary screen, RMG-I cells, single concentration | SteadyGlo, 24 h | inhibition, % at 12.6 µM | 1.2% of 360,000 active;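 active means mean replicate inhibition at least 60% with every replicate also reaching 60%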;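 further: luciferase light reporting Pax8 driven TPO promoter activity; plate controls were median of neutral control wells for no effect and mitoxantrone controls for full effect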
ABHD5-PLIN5 inh = ABHD5-PLIN5 interaction inhibitors, primary screen, cell lysate, split luciferase complementation, luminescence; AID 602281, 2012; inhibition, % at 4 µM; Perilipin-5 (Homo sapiens) + 1-acylglycerol-3-phosphate O-acyltransferase ABHD5 (Homo …; Split G. princeps luciferase complementation, 4 h; 0.78% of 360,000 active;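 active means inhibition above the mean inhibition across every tested compound plus 3 SD, cut at about 22% in these data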;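 further: 0% = DMSO only wells and the 100% control is not disclosed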
Target sequence (Q00G26 whole entry, looked up): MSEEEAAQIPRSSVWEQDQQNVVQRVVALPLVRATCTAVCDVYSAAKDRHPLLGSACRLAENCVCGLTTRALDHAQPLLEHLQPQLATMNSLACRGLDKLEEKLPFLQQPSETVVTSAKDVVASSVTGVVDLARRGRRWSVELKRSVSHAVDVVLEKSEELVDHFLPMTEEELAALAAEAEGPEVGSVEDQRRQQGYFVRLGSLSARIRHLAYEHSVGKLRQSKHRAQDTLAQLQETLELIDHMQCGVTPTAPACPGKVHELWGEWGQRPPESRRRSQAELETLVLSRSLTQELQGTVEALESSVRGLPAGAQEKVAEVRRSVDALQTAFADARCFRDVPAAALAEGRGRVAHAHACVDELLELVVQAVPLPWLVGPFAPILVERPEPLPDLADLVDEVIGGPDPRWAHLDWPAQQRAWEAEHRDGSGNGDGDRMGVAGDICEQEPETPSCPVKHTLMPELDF
Target sequence (Q8WTS1 whole entry, looked up): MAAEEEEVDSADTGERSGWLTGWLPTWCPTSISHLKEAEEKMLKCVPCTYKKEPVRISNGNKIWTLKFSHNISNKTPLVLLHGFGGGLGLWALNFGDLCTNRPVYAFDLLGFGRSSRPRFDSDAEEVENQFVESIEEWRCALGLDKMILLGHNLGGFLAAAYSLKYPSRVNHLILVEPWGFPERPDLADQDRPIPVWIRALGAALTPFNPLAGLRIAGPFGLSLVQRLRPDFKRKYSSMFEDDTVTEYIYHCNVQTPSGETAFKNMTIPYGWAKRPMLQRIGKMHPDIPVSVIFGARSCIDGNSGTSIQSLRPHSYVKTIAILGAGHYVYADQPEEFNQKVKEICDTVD
TRPM1 prom inh = inhibitors of MITF-dependent TRPM1 promoter reporter, primary screen, cell-based, SK-MEL-5, single point, luciferase; SK-MEL-5 TRPM1 promoter luciferase, 24 h; inhibition, % at 12.5 µM; 0.83% of 330,000 active; AID 488899, 2010;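 active means mean inhibition across replicates of 60% or more, whatever share of single replicates reaches that level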
EWS-Fli inh = EWS/Fli-driven NR0B1 reporter inhibitors, primary screen, A673 cells, NR0B1 luciferase, luminescence, MLPCN library; inhibition, % at 12.6 µM; viability-normalised; 0.67% of 350,000 active;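 active means mean inhibition of at least 50% after viability correction, with every replicate also passing that limit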;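 further: firefly luciferase signal divided by Alamar Blue viability fluorescence both relative to DMSO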
Shn3 3UTR inh = reduction of Shn3 3'UTR firefly luciferase signal, primary screen, Schnurri-3 inhibitor project, cell-based, Clone20 osteoblasts, set 2 | Clone20 osteoblast Shn3 3'UTR firefly luciferase, 24 h | inhibition, % at 12.5 µM | 0.52% of 360,000 active | AID 588674, 2011;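 active means mean inhibition of at least 75% with every replicate also reaching 75%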;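 further: 0% = median of neutral control wells and 100% = pilot-screen positive control compound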
* marks the source's active call; other numbers are inactive results; ? = inconclusive; / = not tested or not shown; ! = not confirmed by another sample. The list is not random: actives were taken first. Their share in the collection is about 3%.

SMILES	Peg3 prom inh	PAX8 reporter	ABHD5-PLIN5 inh	TRPM1 prom inh	EWS-Fli inh	Shn3 3UTR inh
CC(C)Cn1c(N)c(C(=O)COC(=O)CC23CC4CC(CC(C4)C2)C3)c(=O)n(C)c1=O	22	/	0	42	/	87*
C[C@@H]1CN([C@@H](C)CO)C(=O)Cc2cc(NC(=O)C3CCCCC3)ccc2O[C@H]1CN(C)Cc1ccc(Cl)c(Cl)c1	/	95*	/	/	9	/
CCCCn1c(=O)[nH]c(=O)c2c1nc(-c1ccc(OC)c(Br)c1)n2CC(C)C	55*	28	-5	-5	18	-7
O=C(Cc1ccccc1)N/N=C/c1ccc([N+](=O)[O-])s1	-55	/	-2	68*	/	24
c1ccc(-c2nnc(-c3ccccn3)c(-c3ccccn3)n2)nc1	7	11	-2	/	1	-7
CN(C)S(=O)(=O)c1ccc(-c2csc(N/N=C/c3ccco3)n2)cc1	61*	49	1	72*	9	34
Cc1ccc([N+](=O)[O-])cc1N=Nc1c(-c2ccc([N+](=O)[O-])cc2)[nH]n(C(N)=S)c1=O	48	/	-2	64*	/	54
C[C@@H]1CCCCO[C@H](CN(C)S(=O)(=O)c2ccc(F)cc2)[C@H](C)CN([C@@H](C)CO)C(=O)c2cc(NC(=O)C3CCCCC3)ccc2O1	/	38	/	/	-3	/
CCOc1ccc(C(=O)N2CCCCCC2)cc1	-31	/	-2	-6	/	-2
COc1ccc(Nc2c3c(nc4ccccc24)CCCC3)cc1OC	5	1	4	10	-5	4
CCN1/C(=C/C=C/c2sc3ccccc3[n+]2CC)Sc2ccccc21	78*	/	9	99*	/	95*
CCC1=Nc2cc(C(=O)NCc3ccco3)ccc2Sc2ccc(C)cc21	4	84*	5	42	17	13
CC(=O)c1cccc(-c2ccnc3c2CC(C(=O)NCC2CCOCC2)O3)c1 (stereo not drawn)	7	36	1	/	66*	-31
CCN(CC)CCN(C(=O)CCS(=O)(=O)c1ccccc1)c1nc2cc(C)cc(C)c2s1	43	-21	-2	10	4	46
Cc1cc(C2=NNC(=NC3CCCCC3)SC2)c(C)n1-c1c(C)n(C)n(-c2ccccc2)c1=O	1	8	-8	0	8	-13
C=CC(=O)Nc1cccc(Nc2nc(N[C@H]3CC[C@H](N(C)C)CC3)nc3c2ncn3C(C)C)c1	102*	/	5	90*	/	68
COc1ccc(NC(=O)C2Cc3c(-c4cccc(C(N)=O)c4)ccnc3O2)cn1 (stereo not drawn)	21	15	6	/	1	17
O=C(C[C@H]1C[C@H](C(=O)N2CCCCC2)[C@@]2(CCc3ccccc3)c3[nH]c4cc(-c5ccco5)ccc4c3CCN2C1=O)NCCN1CCOCC1	3	9	15	-8	5	-1
COc1cccc(N2CCN(c3ncnc4c3[nH]c3ccc(F)cc34)CC2C)c1 (stereo not drawn)	114*	/	-1	80*	/	96*
C/C(CC(=O)NC1CCCC1)=N\NC(=O)Cc1cccs1	19	/	63*	12	/	-14
N#Cc1nc(NCC(F)F)nc(Nc2cc(F)cc(F)c2)n1	107*	98*	-5	75*	-11	58
Nc1ncnc2c1ncn2[C@@H]1O[C@H](CO)[C@@H](O)[C@H]1O	-11	-10	4	-12	-7	0
COCCn1c(SCC(=O)Nc2cccnc2Cl)nc2cc(Cl)ccc2c1=O	23	8	6	11	6	0
O=C(c1ccc(F)cc1)N1CCCCN2[C@H](C1)[C@@H](c1ccc(/C=C/c3ccccc3)cc1)[C@@H]2CO	/	-14	/	/	8	/
C[C@@H]1CN([C@@H](C)CO)C(=O)Cc2cc(NC(=O)Nc3ccc(C(F)(F)F)cc3)ccc2O[C@@H]1CN(C)S(=O)(=O)c1ccc(Cl)cc1	60*	96*	-4	47	18	35
SMILES	Peg3 prom inh	PAX8 reporter	ABHD5-PLIN5 inh	TRPM1 prom inh	EWS-Fli inh	Shn3 3UTR inh
COc1ccc(S(=O)(=O)Nc2ccc3c(c2)C(=O)N([C@H](C)CO)C[C@H](C)[C@H](CN(C)Cc2ccc(C(F)(F)F)cc2)OCCCC[C@@H](C)O3)cc1	/	47	/	/	1	/
C[C@H](NC(=O)C[C@H]1C[C@@H]2c3cc(NC(=O)NC4CCCC4)ccc3O[C@@H]2[C@@H](CO)O1)c1ccccc1	/	15	/	/	-1	/
COc1cc(Cl)ccc1NC(=S)N(CCN(C)C)C(C)c1ccncc1 (stereo not drawn)	14	-10	-6	12	-2	14
O=C(CCl)N=c1sccn1Cc1ccc(Cl)cc1Cl	24	111*	5	19	21	5
NC(=O)CN1CCN(CCN2C(=O)c3cccc4cccc(c34)C2=O)CC1	-15	-24	-8	-15	/	12
CCN(Cc1ccccc1)c1ccc(N=Nc2nn(C)c(C)c2[N+](=O)[O-])cc1	-196	-63	9	-55	-16	5
CCOC(=O)c1c(C)sc2c1N(C(=O)CCl)c1cc(Cl)ccc1S2	87*	/	20	82*	/	11
CCOc1cc(N2CCOCC2)c(OCC)cc1NC(=O)c1ccccc1C	8	-3	-1	-11	10	18
Cc1ccc(S(=O)(=O)N(C)C[C@@H]2OCCCC[C@H](C)Oc3ccc(NS(=O)(=O)c4ccc(F)cc4)cc3C(=O)N([C@H](C)CO)C[C@H]2C)cc1	/	87*	/	/	2	/
CN(C)c1ccc(-c2nc3cc(N)ccc3o2)cc1	-27	33	10	7	65*	9
COc1cccc(NC(=O)N2CC(=O)N3[C@H](C2)[C@@H](c2ccc(C4=CCCC4)cc2)[C@@H]3CO)c1	/	28	/	/	7	/
Cc1sc(NC(=O)CCCC(=O)O)c(C(N)=O)c1-c1ccccc1	-74	-10	-1	41	54*	36
COc1ccc(NC(=O)N(C)C[C@@H]2OCc3ccccc3-c3c(n(C)c4ccccc34)C(=O)N([C@@H](C)CO)C[C@@H]2C)c(OC)c1	/	15	/	/	-9	/
Cc1cc(=O)oc2ccc(OC(=O)CN3C(=O)c4cccc([N+](=O)[O-])c4C3=O)cc12	0	147*	0	-6	4	-1
C[C@@H]1CCCCO[C@@H](CN(C)C(=O)Nc2ccc(C(F)(F)F)cc2)[C@@H](C)CN([C@H](C)CO)C(=O)c2cc(NS(=O)(=O)c3ccc(Cl)cc3)ccc2O1	/	82*!	/	/	-3	/
COC(=O)C1=C(C)N(Cc2ccc(C(F)(F)F)cc2)C(=NCc2ccccc2)NC1c1cccc(C(F)(F)F)c1 (stereo not drawn)	/	?	/	/	34	/
CO[C@H]1CN(C)C(=O)c2cc(NC(=O)c3ccc(F)cc3)ccc2OC[C@@H](C)N(C(=O)CN(C)C)C[C@H]1C	/	-1	/	/	-2	/
C[C@H](CO)N1C[C@H](C)[C@H](CN(C)C(=O)Nc2ccccc2)Oc2ccc(NC(=O)c3ccncc3)cc2C1=O	/	-22	/	/	/	/
